# Test results published in PubChem BioAssay (NCATS).
# “And” between values parts separate entries of the source, which are not always exact repeats. Equal entries are not always repeated. Records with an inconclusive call do not appear. A number with no mark means an inactive call. The source made the active and inactive calls. The call rests on the fitted dose curve; in most records, active means well fitted inhibition curve with a large enough effect; inconclusive means small, poorly fitted or top-dose-only effect; inactive means no such curve, though single readings can be large or run the other way.
# Test: Primary qHTS for inhibitors of nuclear receptor binding SET domain protein 2 (NSD2) in an RCH-ACV wild type WT cells (2C) (AID 1645877); further: nearly all actives have a fitted effect of over 70% in size
# Settings: RCH-ACV (leukaemia line) NSD2 WT (2C) viability, CellTiter-Glo, 72 h; series mostly up to 44.9 µM
# On the % scale 0 is the no-effect control and ±100 the full control effect; potency means the concentration at half of the fitted maximal effect.
SMILES,Potency,"activity change, negative = cell killing"
c1ccc2c(-c3cnn4cc(-c5ccc(N6CCNCC6)cc5)cnc34)ccnc2c1,2.09 µM (active),
CCS(=O)(=O)N1CC(CC#N)(n2cc(-c3ncnc4[nH]ccc34)cn2)C1,16.6 µM (active),
Nc1ncnc2c1nc(Cl)n2[C@@H]1O[C@H](CO)[C@@H](O)[C@@H]1O,20.9 µM (active),
O=C(Nc1cc(Cl)cc2c1[nH]c1cnccc12)c1cccnc1,inactive,
N[C@H](CSC(c1ccccc1)(c1ccccc1)c1ccccc1)C(=O)O,inactive,
COc1ccc(C2Sc3ccccc3N(CCN(C)C)C(=O)C2OC(C)=O)cc1 (stereo not drawn),inactive,
CC[C@@]1(O)C[C@H](O[C@H]2C[C@H](N(C)C)[C@H](O[C@H]3C[C@H](O)[C@H](O[C@H]4CCC(=O)[C@H](C)O4)[C@H](C)O3)[C@H](C)O2)c2c(cc3c(c2O)C(=O)c2c(O)cccc2C3=O)[C@@H]1C(=O)OC,1.18 µM (active),
COc1cc(N2CCC(N3CCN(C)CC3)CC2)ccc1Nc1ncnc(Nc2ccccc2S(=O)(=O)C(C)C)n1,18.4 µM (active) and 10.5 µM (active),
COc1ccc2cccc(CCNC(C)=O)c2c1,inactive,
CNC1CCC(N(Cc2cccc(-c3ccncc3)c2)C(=O)c2sc3c(F)ccc(F)c3c2Cl)CC1 (stereo not drawn),7.42 µM (active) and 8.17 µM (active),
CC1CCC(C(=O)N(c2cc(C#CC(C)(C)C)sc2C(=O)O)C2CCC(O)CC2)CC1 (stereo not drawn),16.6 µM (active),
C=C1C(=O)[C@@]23C(CC[C@@H]1[C@H]2O)[C@@]12CO[C@]3(O)[C@@H](O)[C@@H]1C(C)(C)CC[C@@H]2O (stereo partly drawn),1.48 µM (active),
CCCCCN(C)CCC(O)(P(=O)(O)O)P(=O)(O)O,,7.25% [at 4.96 µM]
C[N+](C)(C)CC(=O)O,inactive,
CC(C)C(C)C=CC(C)C1CCC2C3=CC=C4CC(O)CCC4(C)C3CCC21C (stereo not drawn),inactive,
Clc1cc(Cl)cc(CNc2ncncc2-c2ccc3c(c2)OCO3)c1,11.8 µM (active),
O=c1cc(-c2cccc3c2Sc2ccccc2S3)oc(N2CCOCC2)c1,11.6 µM (active) and 11.8 µM (active),

SMILES,Potency,"activity change, negative = cell killing"
O=C(NCc1ccccc1)c1csc(Nc2ccncn2)n1,9.34 µM (active) and 16.3 µM (active),
Cn1c(N2CCCCS2(=O)=O)nc(C(=O)NCc2ccc(F)cc2)c(O)c1=O,inactive,
O=C(NC1CCOCC1)c1ccc(-c2cc(-c3cn[nH]c3-c3ccccn3)ccn2)cc1,inactive,
Oc1ccc(C2=Cc3ccc(O)cc3OC2)cc1,1.32 µM (active),
N#Cc1ccc(NC(=O)Nc2ccccc2Br)c2n[nH]nc12,inactive,
CC(C)(C)c1cc(C(=O)O)c(NC(=O)Nc2ccc3[nH]ncc3c2)s1,inactive,
COc1cccc([C@@H](C)NCCCc2ccccc2Cl)c1,18.6 µM (active),
O=C(O)Cc1cccc2ccccc12,inactive,
CCOC(=O)C1=C(N)Oc2ccc(Br)cc2C1C(C#N)C(=O)OCC (stereo not drawn),inactive,
O=C1C(Cl)=C(NCCN2CCOCC2)C(=O)c2ncccc21,3.32 µM (active),
Cc1cnc(C(=O)O)c[n+]1[O-],inactive,
COc1ccc(-c2nc(N3CCOCC3)c3sc(CN(C)c4ncc(C(=O)NO)cn4)cc3n2)cn1,8.2 nM (active) and 33.2 nM (active),
O=C(O)c1ccccc1C(=O)Nc1ccc(-c2ccccc2)cc1,inactive,
CC(C)(C)COc1ccc(-n2cc(C(=O)O)cn2)cc1C#N,inactive,
Cc1ccccc1C(C(=O)NC1CCCCC1)N(C(=O)Cn1ccnc1C)c1cccc(F)c1 (stereo not drawn),inactive,
CCOC(CN1C(=O)[C@](CC(=O)Nc2ccc(C)cc2)(NC(=O)Nc2ccc(C)cc2)c2ccccc21)OCC,6.61 µM (active),
